{"source": "PubChem BioAssay (Tox21)", "note": "Where “and” joins values, the source holds several entries; their conditions need not be identical. Equal entries are not always repeated. Inconclusive results are not listed. More than one record can exist for a structure, and the calls need not agree. Calls of active or inactive are those of the source. Calls come from the whole dose curve; as a rule, active = well fitted cell-killing curve with a large enough effect in the repeat runs; inconclusive = weak or mixed curves, or effect the other way; inactive = flat fitted curve, though single readings scatter. % is set by controls: 0 for no effect and ±100 for the full control effect; potency is the fitted concentration of half-maximal effect.", "data": [{"experiment": "qHTS assay to identify small molecule agonists of the androgen receptor (AR) signaling pathway in the presence of an antagonist - cell viability counter screen (AID 1259379); note: nearly all actives have a fitted effect of over 25% in size", "settings": "MDA-kb2 viability, CellTiter-Fluor, 16 h; series mostly up to 92.4 µM; activity change, negative = cytotoxicity: at the top concentration", "excerpt": "National Center for Advancing Translational Sciences [NCATS]\nNIH Chemical Genomics Center [NCGC]\nU.S. Environmental Protection Agency [EPA]\nNational Institutes of Environmental Health Sciences [NIEHS]\nNational Toxicology Program [NTP]\nU.S. Food and Drug Administration [FDA]\nAndrogen receptor (AR) is an important member of nuclear receptor family. Its signaling plays a critical role in AR-dependent prostate cancer and other androgen related diseases. Considerable attention has been given in the past decades to develop methods to study and screen for the environmental chemicals that have the potential to interfere with metabolic homeostasis, reproduction, developmental and behavioral functions. Therefore AR binding assay for screening against androgen agonists and antagonists can be used to identify potential endocrine disruptors.\nMDA-kb2 cells (from ATCC, deposited by Wilson et al.) are human breast carcinoma cells that were stably transfected with a luciferase reporter gene under control of the MMTV promoter that contains response elements for both androgen receptor (AR) and glucocorticoid receptor (GR). This particular screening for measuring luciferase reporter gene activity using MDA-kb2 cells against Tox21 10K library compounds is a confirmation study on agonist mode screening in the presence of AR-antagonist compound (Nilutamide) at 3.0uM final concentration. The cytotoxicity of the compounds was tested in parallel by measuring the cell viability using CellTiter-Fluor assay system (Promega, Madison, WI) in the same wells.\nTox21 Assay Protocol Summary:\nMDA-kb2 cells (cells cultured without CO2) were dispensed at 3,000 cells/well in 4uL of culture medium into white wall/solid-bottom 1536-well plates (Corning Life Sciences, Corning, NY) using a Multidrop Combi (Thermo Fisher Scientific Inc., Waltham, MA) dispenser. The assay plates were incubated at 37C and 0% CO2 for 5hr. One uL of 3.0uM (final concentration) Nilutamide or assay buffer was added using two separate tips of Flying Reagent Dispenser (FRD, Aurora Discovery, San Diego, CA). Then 23nL of compounds dissolved in DMSO at 15 concentrations and positive controls were transferred to the assay plates using a Pintool station (Wako, San Diego, CA). The assay plates were incubated at 37C and 0% CO2 for 16 hr. After 15hr incubation at 37C, 1uL/well CellTiter-Fluor reagent (Promega Corporation) was added to each well of the assay plates using FRD. After 1hr incubation at 37C and 0% CO2, the fluorescence signal was measured using a ViewLux plate reader (PerkinElmer, Shelton, CT).", "values": [{"smiles": "O=C(O)Cn1cnnn1", "activity change, negative = cytotoxicity": "2.44% [at 42.5 µM] (inactive)"}, {"smiles": "N[C@@H]1CONC1=O", "activity change, negative = cytotoxicity": "-0.622% [at 42.5 µM] (inactive)"}, {"smiles": "CC(C)(C)NCC(O)c1cc(O)cc(O)c1", "note": "(stereo not given)", "activity change, negative = cytotoxicity": "0.0329% [at 42.5 µM] (inactive)"}, {"smiles": "CCCCC/C=C/CC1CC(=O)OC1=O", "note": "(stereo not given)", "activity change, negative = cytotoxicity": "-2.6% (inactive)"}, {"smiles": "Oc1c(Cl)cc(Cl)c(Cl)c1Cc1c(O)c(Cl)cc(Cl)c1Cl", "Potency": "8.61 µM (active) and 9.69 µM (active) and 9.44 µM (active)"}, {"smiles": "O=Nc1ccc(Nc2ccccc2)cc1", "Potency": "54.8 µM (active) and 54.5 µM (active)"}, {"smiles": "Cc1cc(Cc2cc(C)cc(C(C)(C)C)c2O)c(O)c(C(C)(C)C)c1", "Potency": "61.4 µM (active) and 68.6 µM (active)"}, {"smiles": "CC(=O)CC(=O)Nc1ccc2[nH]c(=O)[nH]c2c1", "activity change, negative = cytotoxicity": "0.469% (inactive)"}, {"smiles": "Cc1cccc([N+](=O)[O-])c1C(=O)O", "activity change, negative = cytotoxicity": "0.689% (inactive)"}, {"smiles": "c1ccc2cc3c(ccc4ccccc43)cc2c1", "Potency": "inactive"}, {"smiles": "CC(C)(c1ccccc1)c1ccc(Nc2ccc(C(C)(C)c3ccccc3)cc2)cc1", "Potency": "inactive"}, {"smiles": "O=C(O)c1cn(-c2ccc(F)cc2)c2cc(N3CCNCC3)c(F)cc2c1=O", "Potency": "inactive"}, {"smiles": "COc1cc(C(=S)N2CCOCC2)ccc1O", "activity change, negative = cytotoxicity": "3.04% [at 42.5 µM] (inactive)"}, {"smiles": "COC(=O)[C@H]1[C@H]2C[C@@H]3c4[nH]c5cc(OC)ccc5c4CCN3C[C@H]2C[C@@H](OC(=O)c2cc(OC)c(OC)c(OC)c2)[C@@H]1OC", "Potency": "inactive"}, {"smiles": "Cc1cccc2n[nH]nc12", "Potency": "inactive"}, {"smiles": "CC(C)(C)NCC(O)COc1ccccc1OCC1CCCO1", "note": "(stereo not given)", "activity change, negative = cytotoxicity": "1.07% [at 42.5 µM] (inactive)"}, {"smiles": "CCCCCCCCCCCCCCCCCl", "activity change, negative = cytotoxicity": "1.7% [at 19 µM] (inactive)"}, {"smiles": "CO[Si](OC)(OC)c1ccccc1", "activity change, negative = cytotoxicity": "4.74% (inactive)"}, {"smiles": "c1ccc2c(c1)CCCC2C1=NCCN1", "note": "(stereo not given)", "activity change, negative = cytotoxicity": "3.74% [at 42.5 µM] (inactive)"}, {"smiles": "NC(Cc1ccc(Cl)cc1)C(=O)O", "note": "(stereo not given)", "activity change, negative = cytotoxicity": "4.35% [at 0.35 µM] (inactive)"}, {"smiles": "C=CS(=O)(=O)O", "activity change, negative = cytotoxicity": "4.7% (inactive)"}, {"smiles": "OCCN1CCNCC1", "Potency": "inactive"}, {"smiles": "COc1nc(C)nc(Cl)c1NC1=NCCN1", "activity change, negative = cytotoxicity": "3.35% [at 42.5 µM] (inactive)"}, {"smiles": "NCCO", "Potency": "inactive"}, {"smiles": "CCN(CC)c1ccc2c(C)cc(=O)oc2c1", "Potency": "inactive"}, {"smiles": "COC(=O)/C=C/c1ccccc1", "Potency": "inactive"}, {"smiles": "CC(COc1ccccc1)N(CCCl)Cc1ccccc1", "note": "(stereo not given)", "Potency": "55 µM (active) and 61.1 µM (active)"}, {"smiles": "COc1ccc(Cc2cnc(N)nc2N)cc1OC", "activity change, negative = cytotoxicity": "3.78% [at 42.5 µM] (inactive)"}, {"smiles": "CC(C)C(=O)c1c(C(C)C)nn2ccccc12", "activity change, negative = cytotoxicity": "2.96% [at 42.5 µM] (inactive)"}, {"smiles": "CCCCCCC(O)CCCCCCCCCCC(=O)O", "note": "(stereo not given)", "Potency": "inactive"}, {"smiles": "CC[C@@H](N)CO", "activity change, negative = cytotoxicity": "2.91% (inactive)"}, {"smiles": "CN1C(=O)c2ccc([N+](=O)[O-])cc2C1=O", "activity change, negative = cytotoxicity": "-0.103% (inactive)"}, {"smiles": "O=C(O)CP(=O)(O)O", "activity change, negative = cytotoxicity": "1.49% [at 42.5 µM] (inactive)"}, {"smiles": "CC(C)CCOCc1ccccc1", "activity change, negative = cytotoxicity": "2.63% (inactive)"}, {"smiles": "Cc1scc2c1N(C(=O)CN1CCN(C)CC1)c1ccccc1NC2=O", "activity change, negative = cytotoxicity": "0.338% [at 42.5 µM] (inactive)"}, {"smiles": "Nc1cc(S(=O)(=O)O)cc2cc(S(=O)(=O)O)cc(O)c12", "Potency": "inactive and 27.3 µM (active)"}, {"smiles": "CC(=O)Nc1ccc(C(=O)CCl)cc1", "Potency": "54.5 µM (active)"}, {"smiles": "NC(N)=NC(=O)Cc1c(Cl)cccc1Cl", "activity change, negative = cytotoxicity": "-0.787% [at 42.5 µM] (inactive)"}, {"smiles": "CCCCN(CCO)CCCC", "activity change, negative = cytotoxicity": "-1.31% (inactive)"}, {"smiles": "CCCN[C@H]1CCc2nc(N)sc2C1", "Potency": "inactive"}]}]}
